Only some compounds are listed: those with a hit (about 1.7% of all), similar ones and a draw of the others.
HEK293 tox = qHTS of GLP-1 Receptor Inverse Agonists: Cytotox Screen; AID 624418, 2012; Potency, µM (top dose mostly 38.3 µM), hits mostly inhibitors; HEK293 cAMP-luciferase reporter cells, luminescence, 24 h; 410,000 tested, 0.13% active;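 also: loss of luciferase light is scored as toxicity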
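To flag toxic compounds, the library was rerun on cells for 24 hr at 37 deg C and 5% CO2. Viability-linked luminescence was captured 12 min after adding luciferase detection reagent.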
GLP1R inv ag = qHTS of GLP-1 Receptor Inverse Agonists (Inhibition Mode) | Glucagon-like peptide 1 receptor (Homo sapiens), P43220 | HEK293 GLP-1R CRE-luciferase, luminescence, 24 h; GLP-1R form is constitutively active | Potency, µM (series often up to 38.3 µM), hits mostly inhibitors | 410,000 tested, 1.6% active | AID 624417, 2012; also: nearly all actives have a fitted effect of over 55% in size
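Inverse agonists were sought by their lowering of basal cAMP reporter luciferase output in HEK293 cells stably carrying constitutively active human GLP-1R, after 24 h compound treatment.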
PTHR1 ag = qHTS for PTHR1 Agonists: Primary Screen | Parathyroid hormone/parathyroid hormone-related peptide receptor (Homo sapiens), Q03431 | HEK293 GP2 PTHR1 cells, GloSensor cAMP luminescence, 1 h | Potency, µM (top dose mostly 115 µM), hits mostly activators | 410,000 tested, 0.075% active | AID 743266, 2014; also: nearly all actives have a fitted effect of over 55% in size
Target sequence (Q03431 whole entry, looked up): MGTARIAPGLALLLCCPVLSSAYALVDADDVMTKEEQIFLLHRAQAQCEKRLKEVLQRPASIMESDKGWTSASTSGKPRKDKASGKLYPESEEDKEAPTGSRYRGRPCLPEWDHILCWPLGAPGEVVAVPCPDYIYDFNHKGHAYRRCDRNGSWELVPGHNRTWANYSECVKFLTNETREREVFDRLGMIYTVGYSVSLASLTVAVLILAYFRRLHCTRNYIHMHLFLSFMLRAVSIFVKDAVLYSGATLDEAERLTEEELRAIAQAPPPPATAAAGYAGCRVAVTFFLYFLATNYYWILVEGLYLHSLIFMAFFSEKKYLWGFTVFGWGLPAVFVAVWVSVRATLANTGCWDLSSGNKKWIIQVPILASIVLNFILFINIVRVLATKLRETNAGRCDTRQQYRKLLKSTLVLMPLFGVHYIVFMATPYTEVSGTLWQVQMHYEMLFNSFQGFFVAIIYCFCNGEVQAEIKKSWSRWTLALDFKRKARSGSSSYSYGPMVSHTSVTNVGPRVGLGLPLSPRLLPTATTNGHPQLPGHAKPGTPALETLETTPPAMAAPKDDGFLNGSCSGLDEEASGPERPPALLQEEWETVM
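HEK-293-derived GP2 cells expressing PTHR1 and a GloSensor cAMP reporter, 3,000/well, plated overnight, given luciferin plus IBMX (each 0.5 mM as added) for 1 h at 37 °C, then compound for 1 h at 37 °C. Luminescence was read after 15 min at room temperature.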
GLP1R ag = qHTS of GLP-1 Receptor Agonists; HEK293 GLP-1R CRE-luciferase, luminescence, 4-6 h; cells express a hypersensitive GLP-1R form; Glucagon-like peptide 1 receptor (Homo sapiens), P43220; AID 624172, 2012; 380,000 tested, 0.007% active; Potency, µM (top dose mostly 45.6 µM), actives largely listed as activators
Large screens that a line does not name were inactive. Calls follow the shape of the dose curve; as a rule, active = well fitted curve in the direction sought with a large enough effect; inconclusive = small, poorly fitted or top-dose-only effect, or another doubt; inactive = no such curve, though single readings can be large; an effect the other way counts as inactive or inconclusive.

CCOC(=O)c1c(C)n(-c2ccc(OC)cc2)c2ccc(O)c(CN(C)C)c12	HEK293 tox inconclusive, GLP1R inv ag 5.6µM
COC(=O)c1ccc(Nc2cc(C)nc3ccc(C)cc23)cc1	HEK293 tox inconclusive, GLP1R inv ag 10µM
CC(C)C[C@H]1CNC(=S)N1CC1CCN(CC2CCC(C(C)(C)C)CC2)CC1 (some centres not stated)	none
Cc1c(N)nc([C@@H](CC(N)=O)NC[C@H](N)C(N)=O)nc1C(=O)N[C@H](C(=O)N[C@H](C)[C@H](O)[C@H](C)C(=O)N[C@@H](C(=O)NCCc1nc(-c2nc(C(=O)NCCC[S+](C)C)cs2)cs1)[C@H](C)O)[C@H](O[C@@H]1O[C@@H](CO)[C@@H](O)[C@H](O)[C@@H]1O[C@H]1O[C@H](CO)[C@H](O)[C@H](OC(N)=O)[C@@H]1O)c1cnc[nH]1	none (no result: HEK293 tox, GLP1R inv ag, PTHR1 ag)
COc1ccc(CN2CCN(c3ncnc4sc5c(c34)CCCC5)CC2)cc1F	none (no result: GLP1R ag)
COc1ccccc1CNc1nc(NCc2ccccc2OC)c2sccc2n1	HEK293 tox inconclusive, GLP1R inv ag 11µM
Fc1ccc(CCNCc2cccc(Cl)c2)cc1	GLP1R inv ag inconclusive
COc1ccc(-c2nn(-c3ccccc3)cc2C(=O)N2c3ccc(C)cc3C3CN(C)CCC32)cc1 (configuration not stated)	GLP1R inv ag 14µM
CCCc1cc(C(=O)Nc2c(C)nn(Cc3ccc(Cl)c(Cl)c3)c2C)no1	HEK293 tox inconclusive, GLP1R inv ag 10µM (no result: GLP1R ag)
CC12CCC3c4ccc(OC(=O)N(CCCl)CCCl)cc4CCC3C1CCC2O (configuration not stated)	HEK293 tox inconclusive, GLP1R inv ag 10µM
C=C1C(=O)C23C(O)C1CCC2C12CCCC(C)(COC(C)=O)C1C(O)C3(O)OC2 (configuration not stated)	HEK293 tox 2.5µM, GLP1R inv ag inconclusive
COc1ccc(C(C)=O)cc1CSc1nc(NCc2ccccc2)c2ccccc2n1	HEK293 tox inconclusive (no result: GLP1R ag)
CN(C)C1C(=O)C(C(N)=O)C(=O)C2(O)C(=O)C3C(=O)c4c(O)cccc4C(C)(O)C3C(O)C12 (configuration not stated)	none (no result: HEK293 tox, GLP1R inv ag, PTHR1 ag)
COc1ccccc1/C=C/C=N/n1c(-c2ccc(Cl)cc2)n[nH]c1=S	none
Cc1ccc(NP(=O)(Oc2ccccc2F)Oc2ccccc2F)cc1C	GLP1R inv ag inconclusive
Nc1cc(Cl)c2nonc2c1[N+](=O)[O-]	HEK293 tox 8.9µM, GLP1R inv ag inconclusive
c1ccc2c[n+](CCCCCCCCCC[n+]3ccc4ccccc4c3)ccc2c1	none (no result: HEK293 tox, GLP1R inv ag, GLP1R ag)
COc1ccccc1-c1nn2c(=O)cc(CN3CCN(C(=O)Nc4ccc(C)cc4Cl)CC3)nc2s1	none (no result: GLP1R ag)
COC(=O)C1=C(c2ccc(F)cc2OCc2ccccc2)C[C@@H]2CC[C@H]1N2C(=O)NCc1cccc(C(F)(F)F)c1	GLP1R inv ag 5.6µM
O=C(Nc1ccc(Br)cc1)c1cccc(S(=O)(=O)N2CCc3ccccc32)c1	GLP1R inv ag 2µM (no result: GLP1R ag)
CCCCc1ccc2[nH]cc(CCN)c2c1	HEK293 tox inconclusive, GLP1R inv ag 10µM
Cc1cccc(N2C(=O)CSC23C(=O)N(CC(=O)Nc2cccc(Cl)c2)c2ccccc23)c1 (configuration not stated)	GLP1R inv ag inconclusive
COc1cc(CC(C)N)c(OC)cc1C (configuration not stated)	none (no result: HEK293 tox, GLP1R inv ag, PTHR1 ag)
Cc1ccc(C(=O)NCCSC2CCCCC2)cc1S(=O)(=O)Nc1ccccc1	HEK293 tox inconclusive, GLP1R inv ag 11µM
O=C(c1ccccc1Cl)N1CCC(c2nc3ccccc3s2)CC1	none (no result: GLP1R ag)
CN1C(=O)C(=Cc2ccccc2OCc2ccccc2Cl)C(=O)N(C)C1=O	GLP1R inv ag 10µM
CCOC(=O)[C@]12Cc3cc(C)ccc3[C@H]1N(Cc1ccccc1)C(=O)c1cc(F)c(F)cc12	GLP1R inv ag 11µM
NC(CCc1ccccc1)c1csc(NC(=O)Nc2ccccc2Oc2ccccc2)n1 (configuration not stated)	GLP1R inv ag inconclusive
Cc1ccc(N2C(=O)c3[nH]nc(-c4ccc(Cl)cc4)c3C2c2ccc(F)cc2)cc1 (configuration not stated)	HEK293 tox inconclusive, GLP1R inv ag inconclusive
CCS(=O)(=O)c1ncc(Cl)c(C(=O)N(Cc2ccccc2)c2ccc(OC)cc2)n1	HEK293 tox inconclusive, GLP1R inv ag inconclusive (no result: GLP1R ag)
O=c1[nH]c(=O)n(C2CCCCCC2)c(O)c1C=NCC1CCCO1 (configuration not stated)	none
CCCCCCC[n+]1ccc(-c2cc[n+](CCCCCCC)cc2)cc1	none
CCc1ccc(NC(=O)c2ccc(F)c(S(=O)(=O)N3CCC4(CC3)OCCO4)c2)cc1	GLP1R inv ag inconclusive (no result: GLP1R ag)

From PubChem BioAssay
